Screening data deposited in PubChem BioAssay by National Center for Advancing Translational Sciences (NCATS).
In the library only some 1.4% were active in any assay of this set; here they are far more common.
EPAC1 ag – qHTS for Agonist of cAMP-regulated guanine nucleotide exchange factor 3 (EPAC1): primary screen; EPAC1 agonist qHTS, biochemical assay; response scale: 100% = response to 6.5 mM cAMP; Potency, µM (highest dose often 154 µM), inactives show top-dose activation, usual class: activators; Rap guanine nucleotide exchange factor 3 (Homo sapiens), O95398; actives 0.073% (n = 360,000); AID 720707, 2013; further: potency means the concentration at half of the fitted maximal effect; nearly all actives have a fitted effect of over 60% in size
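Normalized to 6.5 mM cAMP, activity reflects EPAC1-catalysed release of BODIPY-GDP from Rap1B, followed kinetically over 30 min at 480 nm excitation, 540 nm emission. Reaction contained 100 nM EPAC1, 250 nM Rap1B-BODIPY-GDP, 50 uM GDP.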
EPAC2 ag – qHTS for Agonist of cAMP-regulated guanine nucleotide exchange factor 4 (EPAC2): primary screen. Rap guanine nucleotide exchange factor 4 (Homo sapiens), Q8WZA2. EPAC2 activation, biochemical qHTS; response scale: 100% = 6.5 mM cAMP response. Potency, µM (doses to about 154 µM), for inactives: at the top dose activation, hits mostly activators. actives 0.079% (n = 360,000). AID 720711, 2013; further: potency means the concentration at half of the fitted maximal effect; nearly all actives have a fitted effect of over 50% in size
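Compounds were added across a concentration range to EPAC2 (100 nM), RAP1B-BODIPY-GDP (250 nM) and GDP (50 uM). After 5 min at room temperature, fluorescence was recorded at 5-min intervals for 30 min.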
hERG WT inh – qHTS for Inhibitors of KCHN2 3.1: Wildtype qHTS; U2OS, BacMam KCNH2, thallium flux FluxOr; stronger effect = lower value; Voltage-gated inwardly rectifying potassium channel KCNH2 (Homo sapiens), Q12809; activity change, % at 1.84 µM; actives 0.37% (n = 340,000);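 active means maximum activity change below -70%; inconclusive means maximum activity change between -70% and -50%; inactive means maximum activity change above -50%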; further: on the % scale 0 is the no-effect control and ±100 the full control effect
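U2OS cells were transduced with wild-type KCNH2 virus (2.03 x 10^8 / mL) for 4 h at room temperature, then cultured overnight at 37 C. Thallium flux was read with FluxOr dye. Rate constants were normalized to DMSO controls.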
EPAC2 antag – qHTS for Antagonist of cAMP-regulated guanine nucleotide exchange factor 2 (EPAC2): primary screen; Rap guanine nucleotide exchange factor 4 (Homo sapiens), Q8WZA2; EPAC2 GEF exchange of Rap1B-BODIPY-GDP, fluorescence; Potency, µM (series often up to 114 µM), without a hit: at the highest dose activity, negative = inhibition, actives largely listed as inhibitors; actives 0.18% (n = 360,000); further: potency means the concentration at half of the fitted maximal effect; on the % scale 0 is the no-effect control and ±100 the full control effect; nearly all actives have a fitted effect of over 45% in size
EPAC1 antagonist – qHTS for Antagonist of cAMP-regulated guanine nucleotide exchange factor 3 (EPAC1): primary screen; Rap guanine nucleotide exchange factor 3 (Homo sapiens), O95398; EPAC1 GEF assay, Rap1b-BODIPY-GDP exchange fluorescence; Potency, µM (titrated, usually from 115 µM), without a hit: at the highest dose activity change, negative = inhibition, hits mostly inhibitors; actives 0.14% (n = 360,000); AID 720709, 2013;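 further: potency means the concentration at half of the fitted maximal effect; plate controls were vehicle for no effect and positive control for full effect; nearly all actives have a fitted effect of over 50% in size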
KCNH2 3.1 block – qHTS for Inhibitors of KCHN2 3.1: Mutant qHTS | Potassium voltage-gated channel subfamily H member 2, brain isoform KCNH2 3.1 (human) | U2OS KCNH2 3.1, thallium flux FluxOr; stronger effect = lower value | activity change, % (tested at about 1.8 µM) | actives 0.95% (n = 340,000) | AID 720553, 2013;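 active means maximum activity change below -70%; inconclusive means maximum activity change from -70% to -50%; inactive means maximum activity change above -50%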;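 further: thallium influx rate constant from kinetic fluorescence after stimulation buffer; on the % scale 0 is the no-effect control and ±100 the full control effect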
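Normalized rate constant (relative to positive and negative DMSO controls) derived from a 2 min kinetic fluorescence read after stimulation; U2OS cells expressing the 3.1 isoform via virus at 1.77 x 10^8 /mL.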
* hit, by the source's call; ? = inconclusive; nt = no result shown; [ ] = remark or other dose. Unless noted, the call rests on the fitted dose curve; in most records, active means well fitted curve in the direction sought with a large enough effect; inconclusive means small, poorly fitted or top-dose-only effect, or another doubt; inactive means no such curve, though single readings can be large; an effect the other way counts as inactive or inconclusive.

SMILES | EPAC1 ag | EPAC2 ag | hERG WT inh | EPAC2 antag | EPAC1 antagonist | KCNH2 3.1 block
C=CCN(c1ccc(C(=O)Nc2ccc3c(c2)OCO3)cc1)S(C)(=O)=O | -14% | 2% | 3 | 0% | -20% | -14
O=C1CSC(c2cccs2)N1c1ccccc1 (stereo not given) | 10% | 10% | -4 | -4% | 0% | 10
O=C(O)c1ccccc1NS(=O)(=O)c1ccc(N/N=C/c2cccc(O)c2O)c([N+](=O)[O-])c1 | -12% | -6% | -4 | -26% | 25µM* | -3
Cc1cc(C)n(CC(=O)O)n1 | 6% | 2% | -7 | 0% | 5% | -182*
CCCC1C2CN(C(C)C)CC=C2C(C#N)=C(N)C1(C#N)C#N (stereo not given) | 63µM* | 56µM* | 4 | 35µM* | ? | 3
CCN(CC)CC(O)CN1C(=O)NC(C)(C)C1=O (stereo not given) | -1% | 4% | 4 | 17% | 6% | 18
O=Cc1cc([N+](=O)[O-])ccc1N1CCN(Cc2ccc3c(c2)OCO3)CC1 | 20% | 3% | ? | -12% | -7% | -86*
CC(=O)Nc1ccc(NC(=S)NC(=O)c2cc3ccccc3o2)cc1 | 0% | 8% | -5 | -2% | -1% | -2
COc1ccccc1C1c2[nH]c3ccccc3c2C[C@H]2C(=O)N(C3CCN(Cc4ccccc4)CC3)CC(=O)N12 (stereo not given in full) | 16% | 5% | -106* | 1% | -7% | -37
CN(C)CCCN(C(=O)c1ccc2c(c1)CCCC2)c1nc2ccc(F)cc2s1 | -1% | 2% | ? | -4% | -3% | -72*
CCOC(=O)N1CCN(C(=O)CN(C)S(=O)(=O)c2ccc(OCC)cc2)CC1 | 14% | 12% | 4 | 2% | 18% | 15
Nc1ccnc(C(F)(F)F)c1C(=O)c1ccccc1 | -5% | -5% | -2 | -4% | -7% | -3
COc1ccc2nc(NC(=O)C3CCN(S(=O)(=O)c4cccs4)CC3)sc2c1 | 10% | 10% | 42 | -2% | -1% | -14
Cc1cccc(N2CCN(C(=S)Nc3ccc4nc(N5CCOCC5)cc(C)c4c3)CC2C)c1 (stereo not given) | 12% | -7% | -15 | -3% | 11% | -76*
O=C(CCCC(=O)N(c1ccc2c(c1)OCCO2)C(C(=O)NC1CCCCC1)c1ccc(F)cc1)Nc1ccccn1 (stereo not given) | 8% | -33% | -4 | -12% | -12% | -76*
CNC(=O)CSc1nnc(-c2ccco2)n1-c1cc(C)ccc1C | 18% | 15% | -140* | -7% | 6% | 0
COc1ccc(N2C(=O)C3NN=C(C(=O)OCc4ccccc4)C3C2=O)cc1 (stereo not given) | 11% | 3% | 3 | -3% | 3% | 2
O=C(Nc1ccccc1Oc1cccnc1)C1CCCN(C/C=C/c2ccc(F)cc2)C1 (stereo not given) | 6% | -3% | -98* | -7% | -5% | -93*
CCOC(=O)N1CCN(C(=O)CNS(=O)(=O)c2cccs2)CC1 | -5% | 2% | -9 | -1% | 16% | 1
CCOC(=O)c1c(N)c2cc([N+](=O)[O-])ccc2n1C | 2% | 10% | -7 | -4% | -9% | -97*
O=C(NCCCn1ccnc1)Nc1ccc2c(c1)OCO2 | 1% | -3% | -112* | -9% | -11% | 4
